# Bioassay records from PubChem BioAssay.
# OPRM1-OPRD1 inv: inverse agonist of human OPRM1-OPRD1 heterodimerization; cell-based MOR-DOR heterodimer luminescence, inverse agonism; inhibition, % at 9.3 µM; AID 504357; actives 0.21% (n = 340,000); in the data active = inhibition above about 22%, passing the limit was not always enough;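 note: 0% = cells with DMSO and 100% = wells without cells with DMSO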
# HTR5A inv ag: HTR5A inverse agonism, opioid heterodimer counter-screen | P47898 | HTR5A cell line, luminescence | inhibition, % at 9.3 µM | actives 0.083% (n = 340,000) | AID 504634; in the data active = inhibition mostly above about 23%, no sharp cut-off; inactive = mostly below about 18%;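 note: 0% = cells with DMSO and 100% = no-cell wells with DMSO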
# bovine MsrA act: bovine methionine sulfoxide reductase A activation | actives 0.3% (n = 360,000) | activation, % at 10.6 µM | purified bovine MsrA, absorbance read-out; in the data active = activation above about 7.5%;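 note: 0% = vehicle and 100% = reference activator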
# HTR5A ag ctr: HTR5A agonism, opioid heterodimer counter-screen. P47898. HTR5A agonist assay, luminescence, cell-based. activation, % at 9.3 µM. actives 0.61% (n = 340,000); in the data active = activation mostly above about 9.5%, no sharp cut-off; inactive = mostly below about 7.6%;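 note: 0% = cells with vehicle only and 100% = reference agonist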
# OPRM1-OPRD1 ag: OPRM1-OPRD1 heterodimerization agonism | P35372+P41143 | cells, luminescence | activation, % at 9.3 µM | actives 0.3% (n = 340,000); in the data active = activation above about 18%;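 note: 0% = vehicle-treated cells and 100% = reference agonist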
# MsrA inh: inhibitors of bovine MsrA; purified bovine MsrA, absorbance read-out; inhibition, % at 15.5 µM; actives 0.75% (n = 360,000); AID 651718;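 note: 0% = vehicle wells with enzyme and 100% = reference inhibitor wells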
# MsrA inh confirm: confirmation of bovine MsrA inhibitors; shares compounds with MsrA inh; purified bovine MsrA, absorbance read-out; inhibition, % at 15.5 µM; actives 41% (n = 2,300); AID 651822;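 note: coupled to thioredoxin reductase with NADPH and selenocystamine and DMSO as substrate; 0% = vehicle only and 100% = full effect of reference inhibitor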
# Active calls of the source: *; x = no result shown. Only some compounds are listed: those with a hit (about 1.9% of all), similar ones and a draw of the others. Cut-off read from the data, not from the text of the source, unless noted: active = inhibition above about 4.5%; inactive = the rest.
SMILES,OPRM1-OPRD1 inv,HTR5A inv ag,bovine MsrA act,HTR5A ag ctr,OPRM1-OPRD1 ag,MsrA inh,MsrA inh confirm
CCN(CC)c1ccc(/C=N/Nc2nn[nH]n2)cc1,-2.0,-0.9,-9.8,3.4,0.4,6.4*,3.9
S=C(NCCN1CCOCC1)N/N=C/c1cccs1,-4.7,-4.7,-4.7,1.3,0.9,4.4,x
Cc1nc2ccccc2c2oc(C(=O)Nc3ccc4c(c3)OCCO4)cc12,-1.4,-18.5,-5.5,6.7,0.3,0.5,x
O=C(/C=C\c1cccs1)c1c(O)ccc2ccc(=O)oc12,16.4,1.7,-7.3,-0.6,-3.2,5.4*,6.3*
O=C(c1ccccc1)N1CCN(c2ncccn2)CC1,1.0,-14.7,-0.1,4.0,-0.2,-0.5,x
C/C(=N/Nc1ccc([N+](=O)[O-])cc1)c1ccc(C)cc1C,-20.1,9.3,-2.2,-3.9,4.1,0.0,x
O=C(C(=O)c1ccc(O)c(O)c1)c1ccc(O)c(O)c1,17.7,6.1,0.1,-1.5,-3.6,7.6*,8.3*
CCCNC(=O)C1(C)CCN(C(=O)COc2ccc(Cl)cc2Cl)C1 (stereo not given),x,x,-0.4,x,x,1.1,x
CCNC(=S)N/N=C(\C)c1cc2ccccc2o1,4.4,-8.1,-11.1,1.1,-0.8,5.6*,6.3*
NC(=S)N/N=C/c1c[nH]c2ccccc12,13.8,16.5,-0.5,-6.1,-2.7,6.5*,3.0
CCCc1c(Cc2cccc(F)c2)ncn1CCc1ccccc1OC,x,x,x,x,x,-0.4,x
BrC(=C\c1ccccc1)/C=N/Nc1nc(N2CCOCC2)nc(N2CCOCC2)n1,9.5,3.7,-13.3,-3.4,-1.9,5.3*,4.8*
Cc1ccc2nc(-c3ccc(C#N)cc3)c(Cc3cccc(F)c3)n2c1,x,x,x,x,x,0.1,x
COc1ccccc1/C=N/NC(=O)CN(C1=NS(=O)(=O)c2ccccc21)c1ccccc1,0.0,-24.4,-8.6,6.2,0.0,6.1*,1.0
Cc1ccc(CCNC(=O)C2CCC(=O)N2Cc2ccc(F)cc2)cc1 (stereo not given),4.8,6.5,-3.1,-1.7,-1.0,1.7,x
COc1ccc2cc3cc(C(=O)NCC4CCCO4)oc3nc2c1 (stereo not given),9.8,11.5,-4.6,5.1,-1.7,6.2*,4.0
CCc1c(Cc2cccc(F)c2)ncn1CCc1ccccc1OC,x,x,x,x,x,0.0,x
Cc1ccc(-c2cc(C(=O)O)c3sc(N4CCCCC4)nc3n2)cc1,15.4,-3.6,0.1,-1.1,-3.0,2.4,x
Cc1ccc(/C=C/C(=O)Nc2nnc(C)s2)o1,-2.2,3.1,-3.9,-0.9,0.4,7.6*,5.3*
CC(C)C[C@H](NC(=O)c1nccs1)C(=O)N1CCC[C@H]1C(=O)NCc1ccccc1,x,x,x,x,x,-0.5,x
O=C1C(=O)N(CCCn2ccnc2)C(c2ccc(Cl)cc2)/C1=C(\O)c1ccc2c(c1)OCCO2 (stereo not given),5.8,3.5,-5.2,-0.9,-1.1,9.1*,1.2
CCN(CC)S(=O)(=O)c1cccc(-c2n[nH]c(=S)n2C)c1,-7.0,-9.3,-10.9,3.6,1.4,1.4,x
Cc1nc2cc(-c3sccc3-n3cccc3)nn2c(C)c1C,4.3,-5.9,-10.7,2.5,-0.9,8.2*,7.1*
Cc1ccc(C2=NS(=O)(=O)N(C)C(C(=O)NCc3ccccn3)=C2)cc1,7.1,-5.3,2.3,1.7,-1.2,5.2*,2.4
CSC(=Cc1ccc(C(=O)c2ccc(C)cc2)n1C)S(C)=O (stereo not given),x,x,x,x,x,5.0*,2.9
SMILES,OPRM1-OPRD1 inv,HTR5A inv ag,bovine MsrA act,HTR5A ag ctr,OPRM1-OPRD1 ag,MsrA inh,MsrA inh confirm
COc1ccc(/C=N/Nc2cc(=O)n(C)c(=O)n2C)cc1OC,0.5,12.5,-7.6,3.2,-0.1,4.7*,4.7*
O=C1CC(c2ccc(F)cc2)Cc2nc(N3CCOCC3)ncc21 (stereo not given),10.8,4.6,-9.8,1.0,-2.6,1.1,x
CCOC(=O)/C(C#N)=C/c1ccc(-c2ccsc2C(=O)OC)o1,13.9,-22.3,-2.6,-0.7,-2.7,-2.1,x
O=C(O)c1ccc(N/N=C/c2cccc(F)c2)cc1,15.6,20.0,-2.2,-7.5,-2.6,6.8*,6.7*
O=C(O)c1ccc(N/N=C/c2ccncc2)cc1,19.9,4.3,-6.0,-1.1,-3.4,5.7*,4.5
O=C(N/N=C/c1cccs1)c1cccc2cc[nH]c12,-4.1,6.8,-6.6,4.5,0.7,5.2*,4.3
COc1cc(C=O)ccc1O,x,x,-7.5,x,x,6.2*,3.3
